# From PubChem BioAssay
# Active and inactive are the calls of the source.
# Experiments:
# [1] = small molecules captured by biotinylated probe aFSTL3 – biochemical, small-molecule microarray, fluorescence 635/667, stem cell growth factor project, primary screen (AID 1064); conditions: higher = more signal;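 also: measures binding of the biotinylated anti-FSTL3 antibody to printed compounds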
# [2] = binders from COS7 lysate, DM2A8 probe, primary screen, torsin A project, cell lysate, small-molecule microarray, fluorescence 635/667 (AID 1065); conditions: higher = more signal, COS7 lysate expressing mutant human TOR1A
# [3] = small molecules captured by biotinylated probe aFGF2 – biochemical, small-molecule microarray, fluorescence 635/667, stem cell growth factor project, primary screen (AID 1067); conditions: higher = more signal;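 also: measures binding of biotinylated aFGF2 protein to printed compounds on slides; z-score merges feature fluorescence and signal-to-noise across triplicate slides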
# [4] = small molecules captured by biotinylated probe aFGF10 – biochemical, small-molecule microarray, fluorescence 635/667, stem cell growth factor project, primary screen (AID 1071); conditions: higher = more signal;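 also: score merges 667 nm spot intensity and signal to noise from triplicate slides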
# [5] = biological target: Neurogenic locus notch homolog protein 2 (Homo sapiens) (UniProt Q04721); test: small molecules binding Notch2 protein – biochemical, small-molecule microarray, 635 nm fluorescence, stem cell growth factors, primary screen (AID 1073); conditions: higher = more signal
# Neurogenic locus notch homolog protein 2 (Homo sapiens), sequence (Q04721 whole entry, looked up, canonical isoform): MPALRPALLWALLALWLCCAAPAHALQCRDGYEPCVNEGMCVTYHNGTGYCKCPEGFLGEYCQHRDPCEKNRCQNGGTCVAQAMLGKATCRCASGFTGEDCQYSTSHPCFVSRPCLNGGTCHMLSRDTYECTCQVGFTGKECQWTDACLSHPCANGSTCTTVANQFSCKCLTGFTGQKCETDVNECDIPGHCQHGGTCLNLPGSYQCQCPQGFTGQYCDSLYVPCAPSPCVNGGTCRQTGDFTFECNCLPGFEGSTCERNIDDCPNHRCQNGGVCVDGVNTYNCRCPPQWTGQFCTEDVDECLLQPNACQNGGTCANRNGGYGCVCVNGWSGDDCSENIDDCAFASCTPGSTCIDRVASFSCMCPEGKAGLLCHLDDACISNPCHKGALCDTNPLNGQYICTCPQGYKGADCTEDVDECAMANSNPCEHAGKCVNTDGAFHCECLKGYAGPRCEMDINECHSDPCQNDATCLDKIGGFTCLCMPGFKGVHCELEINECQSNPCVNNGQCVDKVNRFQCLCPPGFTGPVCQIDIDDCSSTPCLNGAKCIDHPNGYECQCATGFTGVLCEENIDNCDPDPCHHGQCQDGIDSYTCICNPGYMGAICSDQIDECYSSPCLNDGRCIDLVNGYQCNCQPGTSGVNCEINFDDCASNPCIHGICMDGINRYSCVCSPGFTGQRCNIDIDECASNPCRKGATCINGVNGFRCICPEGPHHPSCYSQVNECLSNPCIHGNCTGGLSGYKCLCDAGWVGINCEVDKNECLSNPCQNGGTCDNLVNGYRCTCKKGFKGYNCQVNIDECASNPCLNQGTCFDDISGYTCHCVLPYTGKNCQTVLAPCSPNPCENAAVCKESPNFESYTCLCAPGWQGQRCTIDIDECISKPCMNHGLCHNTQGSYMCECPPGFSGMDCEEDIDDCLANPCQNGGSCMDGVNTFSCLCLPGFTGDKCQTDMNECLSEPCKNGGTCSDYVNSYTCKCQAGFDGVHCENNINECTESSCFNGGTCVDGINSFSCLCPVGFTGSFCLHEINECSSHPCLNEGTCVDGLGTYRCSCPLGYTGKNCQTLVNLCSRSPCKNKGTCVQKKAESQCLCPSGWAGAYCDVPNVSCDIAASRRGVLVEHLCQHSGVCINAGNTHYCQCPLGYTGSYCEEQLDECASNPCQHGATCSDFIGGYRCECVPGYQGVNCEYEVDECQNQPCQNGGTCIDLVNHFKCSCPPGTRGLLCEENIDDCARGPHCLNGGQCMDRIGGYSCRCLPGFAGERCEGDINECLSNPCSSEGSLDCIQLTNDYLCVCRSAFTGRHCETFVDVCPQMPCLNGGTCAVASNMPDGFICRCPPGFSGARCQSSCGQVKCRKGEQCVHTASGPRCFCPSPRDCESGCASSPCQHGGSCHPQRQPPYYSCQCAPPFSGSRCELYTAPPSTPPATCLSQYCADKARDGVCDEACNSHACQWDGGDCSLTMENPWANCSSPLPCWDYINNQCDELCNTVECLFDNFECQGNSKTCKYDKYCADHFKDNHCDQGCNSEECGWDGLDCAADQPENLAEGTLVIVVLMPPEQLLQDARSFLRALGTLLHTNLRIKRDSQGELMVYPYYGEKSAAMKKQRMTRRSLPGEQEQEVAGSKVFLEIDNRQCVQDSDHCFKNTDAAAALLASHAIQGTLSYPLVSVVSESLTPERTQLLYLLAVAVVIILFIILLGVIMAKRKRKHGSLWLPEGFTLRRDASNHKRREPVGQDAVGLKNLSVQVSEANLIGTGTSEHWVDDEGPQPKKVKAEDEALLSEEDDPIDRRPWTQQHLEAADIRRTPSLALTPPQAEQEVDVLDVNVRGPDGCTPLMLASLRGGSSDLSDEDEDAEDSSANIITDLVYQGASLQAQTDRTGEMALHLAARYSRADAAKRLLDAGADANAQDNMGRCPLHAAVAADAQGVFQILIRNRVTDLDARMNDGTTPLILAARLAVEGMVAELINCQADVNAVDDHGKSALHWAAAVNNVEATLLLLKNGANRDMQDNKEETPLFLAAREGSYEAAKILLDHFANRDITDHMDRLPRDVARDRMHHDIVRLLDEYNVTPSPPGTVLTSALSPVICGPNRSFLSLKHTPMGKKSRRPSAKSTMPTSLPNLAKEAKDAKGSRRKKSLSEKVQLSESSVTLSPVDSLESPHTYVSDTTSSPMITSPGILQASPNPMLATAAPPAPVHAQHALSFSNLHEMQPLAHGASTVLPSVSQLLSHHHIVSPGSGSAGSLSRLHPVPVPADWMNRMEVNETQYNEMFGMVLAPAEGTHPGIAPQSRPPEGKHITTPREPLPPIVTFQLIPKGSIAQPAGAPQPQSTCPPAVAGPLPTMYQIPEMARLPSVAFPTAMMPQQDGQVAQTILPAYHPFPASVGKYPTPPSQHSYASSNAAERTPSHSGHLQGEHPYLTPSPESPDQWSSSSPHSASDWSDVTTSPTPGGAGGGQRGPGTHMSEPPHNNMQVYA
# [6] = biological target: Pro-neuregulin-1, membrane-bound isoform (Homo sapiens) (UniProt Q02297); test: small molecules binding neuregulin-1 protein – biochemical, small-molecule microarray, fluorescence 635/667, psychiatric disease protein project, primary screen (AID 1075); conditions: NRG1 binding, 635 nm fluorescence, higher = more signal;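 also: score combines 667 nm spot fluorescence with signal to noise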
# Pro-neuregulin-1, membrane-bound isoform (Homo sapiens), sequence (Q02297 whole entry, looked up, the tested form may be a part, canonical isoform): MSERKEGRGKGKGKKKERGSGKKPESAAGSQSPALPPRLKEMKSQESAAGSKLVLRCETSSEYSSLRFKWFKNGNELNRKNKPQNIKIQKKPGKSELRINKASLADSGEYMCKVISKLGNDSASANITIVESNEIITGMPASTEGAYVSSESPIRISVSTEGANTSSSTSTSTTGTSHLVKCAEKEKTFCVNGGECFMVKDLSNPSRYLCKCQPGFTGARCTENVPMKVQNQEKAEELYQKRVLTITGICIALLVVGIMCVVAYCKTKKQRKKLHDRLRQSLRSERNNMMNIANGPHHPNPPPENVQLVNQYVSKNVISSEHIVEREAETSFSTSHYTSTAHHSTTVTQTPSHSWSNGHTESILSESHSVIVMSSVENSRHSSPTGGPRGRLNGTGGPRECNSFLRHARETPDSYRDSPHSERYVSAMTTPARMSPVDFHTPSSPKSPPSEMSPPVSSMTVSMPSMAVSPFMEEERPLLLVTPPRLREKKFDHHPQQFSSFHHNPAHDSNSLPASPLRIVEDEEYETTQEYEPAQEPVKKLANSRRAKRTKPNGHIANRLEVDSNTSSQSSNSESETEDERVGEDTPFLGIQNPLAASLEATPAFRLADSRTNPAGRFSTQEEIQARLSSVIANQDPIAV
# [7] = test system: Neuregulin-1 EGF-like domain; test: small molecules binding NRG1 EGF domain – biochemical, small-molecule microarray, 635 nm fluorescence, primary screen (AID 1081); conditions: higher = more signal;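 also: binding of the protein to compounds printed on small-molecule microarray slides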
# [8] = FRG1 expression reporter modulators in myotubes – cell-based, C2C12 myotubes, firefly/Renilla luciferase, luminescence, FRG1 inhibition for FSHD, primary screen (AID 1084); conditions: FRG1 promoter luciferase, higher = more signal, called active from +8 up or from −8 down
# [9] = small molecules captured by biotinylated probe aFST – biochemical, small-molecule microarray, fluorescence 635/667, stem cell growth factor project, primary screen (AID 1086); conditions: higher = more signal;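 also: score merges 667 nm fluorescence with signal-to-noise of each printed compound spot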
# [10] = binders of probe aHhip on microarray, primary screen, stem cell growth factor project, biochemical, small-molecule microarray, fluorescence 635/667 (AID 1087); conditions: higher = more signal;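 also: score merges spot fluorescence at 667nm with spot signal to noise ratio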
Structure (SMILES),composite z-score [1],composite z-score [2],composite z-score [3],composite z-score [4],composite z-score [5],composite z-score [6],composite z-score [7],z-score [8],composite z-score [9],composite z-score [10]
COc1ccc([Si](C)(C)[C@@H]2[C@@H](CC(=O)N3CCC[C@H]3CO)O[C@]3(C(=O)N(Cc4cccc(N5CCC5=O)c4)c4ccccc43)[C@H]2C)cc1,-0.0723,0.461,-0.0715,0.45,0.322,1.51,1.14,-0.548 (inactive),-0.187,0.107
CC(C)[C@@H](OCc1ccccc1)[C@H](C)C=NO[C@H](C)c1cn([C@H](CO)Cc2ccccc2)nn1,-0.479,0.227,-0.228,0.616,0.397,-0.154,0.658,-0.757 (inactive),0.344,-0.409
O=C(NN=C1C[C@@H](O)[C@@H](O)[C@@H]2[C@@H]3C(=O)N(c4cccc(Oc5ccccc5)c4)C(=O)[C@@H]3CC[C@@H]12)OCc1ccccc1,0.103,-0.336,-0.0891,0.0457,0.222,0.259,-0.157,0.31 (inactive),0.274,0.2
C[C@@H](c1ccccc1)N1C(=O)[C@H]2[C@H]3[C@H](O)[C@H](O)CC(=NOC[C@@H](O)COCc4ccco4)[C@@H]3CC[C@H]2C1=O,0.193,0.068,-0.159,-0.141,-1.02,-0.717,-0.647,-0.0058 (inactive),0.0275,-0.137
Cc1cc2c(nc1C)CCCN2CC(C)ON=C1[C@H]2CCn3c(=O)n(-c4ccccc4)c(=O)n3[C@H]2[C@H](O)[C@@H]2O[C@H]12 (stereo not given in full),-0.335,0.533,0.0477,0.73,0.36,0.0785,1.1,-0.325 (inactive),0.265,-0.194
COCCOC(=O)N1C(=O)[C@@]2(c3cc(C#CCNC(N)=O)ccc31)[C@H](c1ccc(O)cc1)N1[C@H](c3ccccc3)[C@H](c3ccccc3)OC(=O)[C@H]1[C@@H]2C(=O)N1CCCCCCC1,0.282,0.384,-0.0022,0.646,1.1,0.523,1.07,-0.199 (inactive),1.2,-0.0491
CC(C)CON=C1C[C@@H](O)[C@@H](O)[C@@H]2[C@@H]3C(=O)N([C@@H](C)c4ccccc4)C(=O)[C@@H]3CC[C@H]12,-0.572,-0.0881,-0.0156,0.915,1.01,0.561,1.1,-0.997 (inactive),0.629,0.21
Cn1c(=O)n2n(c1=O)[C@H]1[C@H](O)[C@@H]3O[C@@H]3C(=NOC[C@@H](O)COCc3ccco3)[C@H]1CC2,-0.319,0.614,-0.0538,0.296,0.515,-0.218,0.276,-0.532 (inactive),0.0036,0.0373
O=C1O[C@@H](c2ccccc2)[C@@H](c2ccccc2)N2[C@@H](c3ccccc3OCCO)[C@]3(C(=O)Nc4ccc(C#CCCO)cc43)[C@@H](C(=O)O)[C@H]12,-1.32,0.638,-0.189,0.798,0.438,1.84,1.36,-1.28 (inactive),-0.423,-0.945
CC(CCN1CCc2nc(-c3ccccc3)c(-c3ccccc3)cc2C1)=NO[C@@H](C)c1cn([C@H](CO)Cc2ccccc2)nn1,-0.261,0.608,-0.143,-0.0983,-0.674,0.424,0.124,-0.54 (inactive),0.0854,-0.189
CO[C@H]1O[C@H](CO)[C@@H](OC(=O)Nc2ccc(C#N)cc2)[C@H](OC(=O)c2cc3ccccc3[nH]2)[C@H]1OC(=O)c1cc2ccccc2[nH]1,0.0407,1.3,0.062,1.16,1.04,1.75,1.24,-1.79 (inactive),0.462,-0.0645
